Several values for one entry are separate records, joined by “and”; a condition that tells them apart may be missing. Equal values may be shown once. The whole screen tested about 5,500 compounds, of which about 2,000 (36%) were called active. Another 18% or so got no clear call; they are omitted. Rule as the data show it: active = normalized growth mostly below about 0.91 (no sharp cut-off); inconclusive = no clear call, values can overlap the other calls; inactive = mostly above about 0.92. The list shows a part of the results.
Experiment: chemical genetic growth profiling, strain panel (AID 1159580);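 also: tested at 20 µM; growth read once vehicle control cultures reached saturation at 30 °C; 1 = growth at the plate median or of vehicle wells; lower values mean less growth of the strain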
Details: growth OD

Measured: normalized growth

COc1ccc2cc([C@H](C)C(=O)O)ccc2c1
active: S. cerevisiae deletion strains, locus YLR113W, strain HOG1, stronger effect = lower value 0.757 | S. cerevisiae deletion strains, locus YNL298W, strain CLA4, stronger effect = lower value 0.848 | S. cerevisiae deletion strains, locus YPL256C, strain CLN2, stronger effect = lower value 0.807
inactive: S. cerevisiae deletion strains, locus YJR075W, strain HOC1, stronger effect = lower value 1.01 and 0.988 | S. cerevisiae deletion strains, locus YKL009W, strain mrt4, stronger effect = lower value 0.916 | S. cerevisiae deletion strains, locus YKL068W, stronger effect = lower value 0.983 | S. cerevisiae deletion strains, locus YKL085W, strain MDH1 (second series), stronger effect = lower value 0.977 | S. cerevisiae deletion strains, locus YKL085W, strain MDH1, stronger effect = lower value 0.977 | S. cerevisiae deletion strains, locus YKL160W, strain elf1, stronger effect = lower value 0.988 | S. cerevisiae deletion strains, locus YKL190W, strain CNB1, stronger effect = lower value 1 | S. cerevisiae deletion strains, locus YKR001C, strain vps1, stronger effect = lower value 0.943 | S. cerevisiae deletion strains, locus YKR026C, strain gcn3, stronger effect = lower value 0.983 | S. cerevisiae deletion strains, locus YKR091W, strain srl3, stronger effect = lower value 0.982 | S. cerevisiae deletion strains, locus YLL001W, strain dnm1, stronger effect = lower value 0.982 | S. cerevisiae deletion strains, locus YLL026W, stronger effect = lower value 0.997 | S. cerevisiae deletion strains, locus YLL041C, strain sdh2, stronger effect = lower value 0.971 | S. cerevisiae deletion strains, locus YLR027C, strain aat2, stronger effect = lower value 0.971 | S. cerevisiae deletion strains, locus YLR039C, strain RIC1, stronger effect = lower value 0.929 | S. cerevisiae deletion strains, locus YLR058C, strain SHM2, stronger effect = lower value 1.01 | S. cerevisiae deletion strains, locus YLR102C, strain apc9, stronger effect = lower value 0.986 | S. cerevisiae deletion strains, locus YLR221C, strain rsa3, stronger effect = lower value 0.993 | S. cerevisiae deletion strains, locus YLR258W, strain gsy2, stronger effect = lower value 0.982 | S. cerevisiae deletion strains, locus YLR262C, strain YPT6 (second series), stronger effect = lower value 0.944 | S. cerevisiae deletion strains, locus YLR262C, strain YPT6, stronger effect = lower value 0.903 | S. cerevisiae deletion strains, locus YLR268W, strain sec22, stronger effect = lower value 1.05 | S. cerevisiae deletion strains, locus YLR320W, strain mms22, stronger effect = lower value 0.955 | S. cerevisiae deletion strains, locus YLR330W, strain CHS5, stronger effect = lower value 0.997 | S. cerevisiae deletion strains, locus YLR342W, strain FKS1 (second series), stronger effect = lower value 0.98 | S. cerevisiae deletion strains, locus YLR342W, strain FKS1, stronger effect = lower value 0.967 | S. cerevisiae deletion strains, locus YLR357W, strain rsc2, stronger effect = lower value 0.963 | S. cerevisiae deletion strains, locus YLR370C, strain arc18, stronger effect = lower value 0.971 | S. cerevisiae deletion strains, locus YLR371W, strain rom2, stronger effect = lower value 0.989 | S. cerevisiae deletion strains, locus YLR384C, strain iki3, stronger effect = lower value 0.976 | S. cerevisiae deletion strains, locus YLR418C, strain cdc73, stronger effect = lower value 0.971 | S. cerevisiae deletion strains, locus YML016C, strain PPZ1, stronger effect = lower value 1 | S. cerevisiae deletion strains, locus YML032C, strain rad52, stronger effect = lower value 1 | S. cerevisiae deletion strains, locus YML120C, strain ndi1, stronger effect = lower value 0.99 | S. cerevisiae deletion strains, locus YML124C, strain tub3, stronger effect = lower value 0.992 | S. cerevisiae deletion strains, locus YMR058W, strain fet3, stronger effect = lower value 0.969 | S. cerevisiae deletion strains, locus YMR078C, strain ctf18, stronger effect = lower value 0.977 | S. cerevisiae deletion strains, locus YMR125W, strain sto1, stronger effect = lower value 0.972 | S. cerevisiae deletion strains, locus YMR129W, stronger effect = lower value 0.96 | S. cerevisiae deletion strains, locus YMR205C, strain PFK2, stronger effect = lower value 0.974 | S. cerevisiae deletion strains, locus YMR223W, strain ubp8, stronger effect = lower value 0.963 | S. cerevisiae deletion strains, locus YMR231W, strain pep5, stronger effect = lower value 0.987 | S. cerevisiae deletion strains, locus YMR263W, strain SAP30, stronger effect = lower value 1.01 and 0.996 | S. cerevisiae deletion strains, locus YMR307W, strain GAS1, stronger effect = lower value 0.955 | S. cerevisiae deletion strains, locus YNL067W, strain RPL9B, stronger effect = lower value 1.02 | S. cerevisiae deletion strains, locus YNL071W, strain lat1, stronger effect = lower value 0.96 | S. cerevisiae deletion strains, locus YNL128W, strain TEP1, stronger effect = lower value 0.996 and 0.976 | S. cerevisiae deletion strains, locus YNL153C, strain GIM3, stronger effect = lower value 1.02 and 1.01 | S. cerevisiae deletion strains, locus YNL175C, strain NOP13, stronger effect = lower value 0.964 | S. cerevisiae deletion strains, locus YNL183C, strain NPR1, stronger effect = lower value 0.88 | S. cerevisiae deletion strains, locus YNL197C, strain WHI3, stronger effect = lower value 0.963 | S. cerevisiae deletion strains, locus YNL209W, strain ssb2, stronger effect = lower value 0.978 | S. cerevisiae deletion strains, locus YNL224C, strain SQS1, stronger effect = lower value 0.978 | S. cerevisiae deletion strains, locus YNL233W, strain BNI4, stronger effect = lower value 1.02 | S. cerevisiae deletion strains, locus YNL248C, strain rpa49, stronger effect = lower value 0.977 | S. cerevisiae deletion strains, locus YNL250W, strain rad50, stronger effect = lower value 0.928 | S. cerevisiae deletion strains, locus YNL271C, strain bni1, stronger effect = lower value 0.938 | S. cerevisiae deletion strains, locus YNL307C, strain MCK1, stronger effect = lower value 0.98 | S. cerevisiae deletion strains, locus YNL322C, strain KRE1 (second series), stronger effect = lower value 0.938 | S. cerevisiae deletion strains, locus YNL322C, strain KRE1, stronger effect = lower value 1.01 and 0.995 | S. cerevisiae deletion strains, locus YNR049C, strain mso1, stronger effect = lower value 0.972 | S. cerevisiae deletion strains, locus YNR052C, strain pop2, stronger effect = lower value 0.969 | S. cerevisiae deletion strains, locus YOL006C, strain TOP1, stronger effect = lower value 1.06 | S. cerevisiae deletion strains, locus YOL012C, strain htz1 1.17 | S. cerevisiae deletion strains, locus YOL147C, strain pex11, stronger effect = lower value 0.994 | S. cerevisiae deletion strains, locus YOR001W, strain rrp6, stronger effect = lower value 0.957 | S. cerevisiae deletion strains, locus YOR061W, strain CKA2, stronger effect = lower value 1 | S. cerevisiae deletion strains, locus YOR069W, strain VPS5, stronger effect = lower value 1 | S. cerevisiae deletion strains, locus YOR070C, strain gyp1, stronger effect = lower value 0.978 | S. cerevisiae deletion strains, locus YOR080W, strain dia2, stronger effect = lower value 0.976 | S. cerevisiae deletion strains, locus YOR083W, strain WHI5 (second series), stronger effect = lower value 0.972 | S. cerevisiae deletion strains, locus YOR083W, strain WHI5, stronger effect = lower value 1.01 | S. cerevisiae deletion strains, locus YOR106W, strain vam3, stronger effect = lower value 0.978 | S. cerevisiae deletion strains, locus YOR136W, strain idh2, stronger effect = lower value 0.993 | S. cerevisiae deletion strains, locus YOR144C, strain elg1, stronger effect = lower value 0.995 | S. cerevisiae deletion strains, locus YOR184W, strain ser1, stronger effect = lower value 0.958 | S. cerevisiae deletion strains, locus YOR231W, strain MKK1, stronger effect = lower value 0.898 | S. cerevisiae deletion strains, locus YOR265W, strain rbl2, stronger effect = lower value 0.994 | S. cerevisiae deletion strains, locus YOR270C, strain vph1, stronger effect = lower value 0.938 | S. cerevisiae deletion strains, locus YOR290C, strain snf2, stronger effect = lower value 0.937 | S. cerevisiae deletion strains, locus YOR316C, strain cot1, stronger effect = lower value 0.999 | S. cerevisiae deletion strains, locus YPL051W, strain arl3, stronger effect = lower value 0.994 | S. cerevisiae deletion strains, locus YPL055C, strain LGE1, stronger effect = lower value 0.99 and 0.992 | S. cerevisiae deletion strains, locus YPL078C, strain atp4, stronger effect = lower value 0.979 | S. cerevisiae deletion strains, locus YPL106C, strain sse1, stronger effect = lower value 0.994 | S. cerevisiae deletion strains, locus YPL240C, strain hsp82, stronger effect = lower value 0.993 | S. cerevisiae deletion strains, locus YPL241C, strain CIN2, stronger effect = lower value 1 | S. cerevisiae deletion strains, locus YPR119W, strain clb2, stronger effect = lower value 0.977 | S. cerevisiae deletion strains, locus YPR141C, strain kar3, stronger effect = lower value 0.961 | S. cerevisiae deletion strains, locus YPR163C, strain tif3, stronger effect = lower value 0.987 | S. cerevisiae deletion strains, locus YPR167C, strain met16, stronger effect = lower value 0.986 | S. cerevisiae deletion strains, strain wtn01, stronger effect = lower value 1.01 | S. cerevisiae strains, strain wild type, stronger effect = lower value 1

Reference: PubChem BioAssay AID1159580 (chemical genetic matrix, 2015)
